Sampled rows, rich in hits. Any-hit rate of the full collection: about 11%.
HPGD block = blocks human HPGD enzyme activity. 150,000 compounds, 4.3% hits. purified HPGD, NADH fluorescence kinetic, PGE2 substrate. P15428. Potency, µM, for the others: at the top dose activity change, negative = inhibition, usual class: inhibitors. AID 894; note: potency is the fitted concentration of half-maximal effect
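20 nM HPGD preincubated 15 min at room temperature with compound in 50 mM Tris-HCl pH 8, 0.01% Tween 20. Started with 1 mM NAD+ and 30 uM prostaglandin E2; NADH fluorescence (360/450 nm) read 5 times over 30-s intervals, last minus first.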
ALDH1A1 block = ALDH1A1 (human) enzyme inhibition; P00352; Purified ALDH1A1, NADH fluorescence, propionaldehyde substrate; Potency, µM (doses to about 75.3 µM), for inactives: top-dose activity, negative = inhibition, usual class: inhibitors; 220,000 compounds, 7.3% hits; AID 1030;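 note: potency is the fitted concentration of half-maximal effect; plate controls were no enzyme wells and a reference inhibitor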
Target sequence (P00352 whole entry, looked up): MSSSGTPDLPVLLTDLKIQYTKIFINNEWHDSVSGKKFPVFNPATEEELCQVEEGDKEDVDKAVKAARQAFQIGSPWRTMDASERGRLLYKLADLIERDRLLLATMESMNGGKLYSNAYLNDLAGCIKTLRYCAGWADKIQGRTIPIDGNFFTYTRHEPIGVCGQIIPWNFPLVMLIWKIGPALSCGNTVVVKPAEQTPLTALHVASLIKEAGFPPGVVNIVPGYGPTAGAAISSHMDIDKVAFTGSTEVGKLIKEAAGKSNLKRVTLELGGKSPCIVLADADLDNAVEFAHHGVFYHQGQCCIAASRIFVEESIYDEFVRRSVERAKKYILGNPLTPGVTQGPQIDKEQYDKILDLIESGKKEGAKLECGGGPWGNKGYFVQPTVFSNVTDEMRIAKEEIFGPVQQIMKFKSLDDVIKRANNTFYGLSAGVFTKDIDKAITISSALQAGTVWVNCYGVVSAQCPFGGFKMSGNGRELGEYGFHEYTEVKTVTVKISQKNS
PNC assembly inh = perinucleolar compartment assembly inhibition. 140,000 compounds, 3.1% hits. PC3M PTB-GFP, PNC prevalence imaging, 16 h; active compounds read low. AID 2417. activity change (PNC), negative = inhibition, % at 10 µM;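 active = readout at or below -70, meaning at least 70% loss of cells showing the perinucleolar compartment, a nuclear body marking cancer cells; inconclusive = readout between -30 and a set limit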;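 note: plate controls were DMSO wells for no effect and camptothecin positive control wells for full effect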
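Read-out is percentage of cells bearing a perinucleolar compartment, from automated 20x imaging of fixed, Hoechst-stained PC3M PTB-GFP cells. Cells were seeded 4 h, then exposed 16 h to compound (23 nl of library stock) in duplicate plates.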
Starred values were filed as active, the others as inactive; ! = a repeat was not active; [ ] = another dose, or the depositor's remark. Unless noted, calls come from the whole dose curve; as a rule, active = well fitted inhibition curve with a large enough effect (not every such curve was filed as active); inconclusive = small, poorly fitted or top-dose-only effect, or another doubt; inactive = no such curve, though single readings can be large or run the other way. Unless noted, % is set by controls: 0 for no effect and ±100 for the full control effect.

Results for CC1CCN(c2ccc(/C=N\Nc3nncn3N)cc2[N+](=O)[O-])CC1 ?
HPGD block: -9%; ALDH1A1 block: inconclusive; PNC assembly inh: -116*

Results for COc1ccc(C(=O)Oc2cccc(/C=N/NC(N)=S)c2)cc1 ?
HPGD block: -18%; ALDH1A1 block: -19%; PNC assembly inh: inconclusive

What do the screens show for `COc1ccc(-c2cc(=O)oc3cc(OCC(C)=O)ccc23)cc1`?
HPGD block: 32µM*; ALDH1A1 block: inconclusive; PNC assembly inh: 5

Results for O=C(N/C(=C\c1ccccc1)C(=O)N1CCCCCC1)c1ccccc1 ?
ALDH1A1 block: -4%

What do the screens show for `COc1ccc(NCc2ccccc2[N+](=O)[O-])cc1OC`?
HPGD block: -6%; ALDH1A1 block: inconclusive; PNC assembly inh: -10

How did COc1cc(C)c2c(=O)cc(-c3ccccc3)oc2c1 do in these assays?
HPGD block: -23%; ALDH1A1 block: -2%

What do the screens show for `Cc1ccc(OCc2nnc(SCC(=O)Nc3cccc4ccccc34)n2-c2ccccc2)cc1`?
HPGD block: -11%; ALDH1A1 block: 7%; PNC assembly inh: -119*

What do the screens show for `CCCCNC(=S)N(C)/N=C/c1ccccc1C(=O)O`?
HPGD block: -9%; ALDH1A1 block: 1%; PNC assembly inh: 20

Results for O=C(CSc1nc(C2CC2)nc2sc3c(c12)CCCC3)NCc1ccco1 ?
HPGD block: -9%; ALDH1A1 block: 6%; PNC assembly inh: -26

How did CC(CCc1ccccc1)NC(=O)C(=O)NCCc1ccccc1 (stereo unspecified) do in these assays?
HPGD block: -5%; ALDH1A1 block: 7%; PNC assembly inh: -10

How did O=C(CNC(=O)c1ccco1)NCC(=O)OC(C(=O)c1ccccc1)c1ccc(Cl)cc1 (stereo unspecified) do in these assays?
HPGD block: -22%; ALDH1A1 block: inconclusive; PNC assembly inh: -100*

What do the screens show for `CCOC(=O)c1sc(=S)n(-c2cccc(C(F)(F)F)c2)c1SC`?
HPGD block: -19%; ALDH1A1 block: 3%; PNC assembly inh: 56

How did Cc1ccc(Nc2cnn(C34CC5CC(CC(CC(=O)O)(C5)C3)C4)c(=O)c2Cl)cc1 do in these assays?
HPGD block: -19%; ALDH1A1 block: inconclusive; PNC assembly inh: -17

Results for COc1ccccc1NC(=O)Nc1ccc2c(c1)nc(C)n2C ?
ALDH1A1 block: 10%

What do the screens show for `Cc1c(C(=O)NC2=NCCS2)oc2ccccc12`?
HPGD block: -9%; ALDH1A1 block: 7%; PNC assembly inh: 23

What do the screens show for `Cc1ccc(/C=C2/NC(=O)N(Cc3ccccc3)C2=O)s1`?
HPGD block: -20%; ALDH1A1 block: inconclusive; PNC assembly inh: inconclusive

Results for Cc1ccc(C)c([N+](=O)[O-])c1 ?
HPGD block: -16%; ALDH1A1 block: -5%

What do the screens show for `COC(=O)c1ccc(NC(=O)CSc2ccccn2)cc1`?
HPGD block: 11µM*; ALDH1A1 block: inconclusive; PNC assembly inh: inconclusive

What do the screens show for `Cc1ccc2c(c1)c(-c1ccccc1)nc1nncn12`?
HPGD block: -15%; ALDH1A1 block: 5%; PNC assembly inh: -20

How did COc1cc(-c2[o+]c3cc(O)cc(O)c3cc2O)cc(O)c1O do in these assays?
HPGD block: -11%; ALDH1A1 block: 6%[13.5 µM]

How did COCCOC(=O)C1=C(C)NC2(O)c3ccccc3C(=O)C12O (stereo unspecified) do in these assays?
ALDH1A1 block: 11µM*

How did CCOCC(=O)N1CCN(c2ccc([N+](=O)[O-])cc2)CC1 do in these assays?
ALDH1A1 block: 22µM*; PNC assembly inh: inconclusive

How did O=C(CC(=O)c1ccncc1)c1ccccc1 do in these assays?
HPGD block: 3.5µM*; ALDH1A1 block: 3.5µM*

How did CC(C)(C)NS(=O)(=O)c1ccc(CCC(=O)O)cc1 do in these assays?
HPGD block: -11%; ALDH1A1 block: 0%; PNC assembly inh: inconclusive

How did O=C1CC(c2ccccc2)CC(=O)C1CS(=O)(=O)c1ccccc1 (stereo unspecified) do in these assays?
ALDH1A1 block: 11µM*

What do the screens show for `COc1ccc(-n2c(Cc3ccccc3)nnc2SCC(=O)N2CCCc3ccccc32)cc1`?
HPGD block: -17%; ALDH1A1 block: 11µM*; PNC assembly inh: -100*

What do the screens show for `Cc1ccc(-n2nnnc2SCC(=O)N2CCN(C(=O)c3ccco3)CC2)c(C)c1`?
HPGD block: -5%; ALDH1A1 block: inconclusive; PNC assembly inh: -83*

What do the screens show for `Cc1cc2cc(CNC(=O)c3ccc(S(=O)(=O)N4CCOCC4)cc3)ccc2n1C`?
HPGD block: -13%; ALDH1A1 block: 25µM*; PNC assembly inh: 22

Results for FC(F)Oc1ccc(NC(=S)NCC2COc3ccccc3O2)cc1 (stereo unspecified) ?
HPGD block: -18%; ALDH1A1 block: -3%; PNC assembly inh: 21

What do the screens show for `CCSc1ccc2nnc(-c3cccc(F)c3)n2n1`?
HPGD block: inconclusive; ALDH1A1 block: inconclusive; PNC assembly inh: 12

Results for O=C(Nc1ccc2c(c1)C(=O)N(CC1CCCO1)C2=O)c1ccccc1Br (stereo unspecified) ?
HPGD block: inconclusive; ALDH1A1 block: inconclusive; PNC assembly inh: 23

How did CN1CCN(c2ncccc2S(=O)(=O)N2CCCCC2)CC1 do in these assays?
HPGD block: -1%; ALDH1A1 block: -6%; PNC assembly inh: 40

How did CC1(C)CC(=O)c2sc(NC(=O)c3ccccc3)nc2C1 do in these assays?
ALDH1A1 block: 2.8µM*

Results for COc1ccc(/C=N/NC(=O)CN2CCSCC2)c(OC)c1 ?
HPGD block: -17%; ALDH1A1 block: inconclusive; PNC assembly inh: inconclusive

How did O=C(Nc1cccc(F)c1)N1CCCC2(CCN(C(=O)c3csnn3)CC2)C1 do in these assays?
HPGD block: -1%; ALDH1A1 block: 5%

How did O=C(c1cccnc1)N1CCN(c2ccc([N+](=O)[O-])cc2Cl)CC1 do in these assays?
HPGD block: -3%; ALDH1A1 block: inconclusive; PNC assembly inh: 15

What do the screens show for `COc1ccc(N=C2NC(=O)/C(=C/c3ccc(O)c(OC)c3)S2)cc1`?
HPGD block: inconclusive; ALDH1A1 block: 9%; PNC assembly inh: 38

Results for O=C(CSc1ncnc2nc[nH]c12)c1ccccc1 ?
HPGD block: 28µM*!; ALDH1A1 block: 28µM*!; PNC assembly inh: -20

What do the screens show for `O=C1/C(=N\O)Cc2ccccc21`?
HPGD block: -12%; ALDH1A1 block: inconclusive; PNC assembly inh: 39

What do the screens show for `O=c1c(-c2ccco2)[n+]([O-])c2ccccc2n1OCc1ccccn1`?
HPGD block: -19%; ALDH1A1 block: 10µM*; PNC assembly inh: -17

How did COc1ccccc1NC(=S)N1CCN(C(=O)c2ccco2)CC1 do in these assays?
HPGD block: -5%; ALDH1A1 block: -7%; PNC assembly inh: -12

Results for CCCCNc1c([N+](=O)[O-])c(=O)n(C)c2ccccc12 ?
ALDH1A1 block: -8%

How did Cc1sc2ncnc(N3CCCCC3)c2c1C do in these assays?
HPGD block: 0%; ALDH1A1 block: -1%; PNC assembly inh: 0

Results for Cc1ccc(C(=O)C2=C(O)C(=O)N(c3ncccn3)C2c2ccc(Cl)cc2)o1 (stereo unspecified) ?
HPGD block: -28%; ALDH1A1 block: inconclusive; PNC assembly inh: 100

What do the screens show for `O=C(O)CCc1ccc(S(=O)(=O)NCCc2ccccc2)cc1`?
ALDH1A1 block: 1.8µM*; PNC assembly inh: 5

Screening data from PubChem.
